For 11 compounds, ΔTm results are on record in ChEMBL document CHEMBL5724796, “Tm Shift (DSF) assay results for EUbOPEN Chemogenomics Library” (2024).

Non-standard residues stand in square brackets, D forms with d. Residues, ends and D or L forms follow the SMILES beside them. *: point of attachment. Benzoyl(4-tBu) = CC(C)(C)c1ccc(C(=O)*)cc1; Lys(Et2) = CCN(CC)CCCC[C@H](N)C(=O)O

Conditions in all cases: Compound concentration 20.0 uM
The target in assay [1] is Tyrosine-protein kinase ABL1 (Homo sapiens) (UniProt P00519).
Chain of Tyrosine-protein kinase ABL1 (Homo sapiens) (P00519 whole entry): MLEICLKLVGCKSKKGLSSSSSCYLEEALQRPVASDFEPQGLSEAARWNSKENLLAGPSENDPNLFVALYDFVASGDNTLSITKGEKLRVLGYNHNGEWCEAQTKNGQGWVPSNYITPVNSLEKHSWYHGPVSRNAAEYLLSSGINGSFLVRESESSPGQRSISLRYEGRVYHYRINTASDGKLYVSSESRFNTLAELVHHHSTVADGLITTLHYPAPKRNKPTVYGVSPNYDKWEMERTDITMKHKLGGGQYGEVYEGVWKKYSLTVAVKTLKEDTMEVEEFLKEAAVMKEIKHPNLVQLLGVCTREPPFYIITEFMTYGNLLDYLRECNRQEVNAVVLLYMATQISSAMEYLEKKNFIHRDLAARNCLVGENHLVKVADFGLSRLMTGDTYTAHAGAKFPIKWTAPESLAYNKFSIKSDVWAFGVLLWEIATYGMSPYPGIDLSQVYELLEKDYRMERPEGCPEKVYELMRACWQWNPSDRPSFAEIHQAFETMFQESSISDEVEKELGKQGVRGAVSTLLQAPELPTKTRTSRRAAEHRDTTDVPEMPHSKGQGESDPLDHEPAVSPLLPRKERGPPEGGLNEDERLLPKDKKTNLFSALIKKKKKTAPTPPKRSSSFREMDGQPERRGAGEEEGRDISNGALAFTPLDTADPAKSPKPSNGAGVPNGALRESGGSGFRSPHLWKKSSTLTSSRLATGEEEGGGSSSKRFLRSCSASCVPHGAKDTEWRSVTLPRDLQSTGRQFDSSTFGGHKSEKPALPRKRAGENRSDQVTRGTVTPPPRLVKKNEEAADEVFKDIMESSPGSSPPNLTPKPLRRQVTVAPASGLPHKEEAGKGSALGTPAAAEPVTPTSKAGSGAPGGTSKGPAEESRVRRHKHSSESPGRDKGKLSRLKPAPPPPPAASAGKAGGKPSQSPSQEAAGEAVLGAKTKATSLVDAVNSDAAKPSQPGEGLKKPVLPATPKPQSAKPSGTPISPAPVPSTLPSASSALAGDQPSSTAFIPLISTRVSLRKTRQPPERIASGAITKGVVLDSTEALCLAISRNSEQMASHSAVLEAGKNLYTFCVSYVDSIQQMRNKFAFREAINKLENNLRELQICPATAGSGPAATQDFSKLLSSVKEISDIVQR
The target of assay [2] is Bromodomain-containing protein 4 (Homo sapiens) (UniProt O60885).
In assay [3] the target is Cyclin-dependent kinase 2 (Homo sapiens) (UniProt P24941).
Assay [4] deals with Casein kinase I isoform delta (Homo sapiens) (UniProt P48730).
Chain of Casein kinase I isoform delta (Homo sapiens) (P48730 whole entry, looked up, canonical isoform): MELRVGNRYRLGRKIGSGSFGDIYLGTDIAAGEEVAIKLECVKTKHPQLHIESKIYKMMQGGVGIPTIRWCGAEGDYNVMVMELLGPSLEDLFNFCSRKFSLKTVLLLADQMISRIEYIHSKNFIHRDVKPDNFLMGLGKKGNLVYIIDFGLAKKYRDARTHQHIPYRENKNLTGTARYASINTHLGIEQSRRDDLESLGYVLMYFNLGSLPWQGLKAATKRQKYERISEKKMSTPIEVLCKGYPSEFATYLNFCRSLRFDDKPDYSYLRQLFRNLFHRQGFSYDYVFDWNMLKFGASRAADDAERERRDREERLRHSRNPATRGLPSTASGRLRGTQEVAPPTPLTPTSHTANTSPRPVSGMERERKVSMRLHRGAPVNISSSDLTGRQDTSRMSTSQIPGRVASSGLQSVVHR
In assay [5] the target is Glycogen synthase kinase-3 beta (Homo sapiens) (UniProt P49841).
Chain of Glycogen synthase kinase-3 beta (Homo sapiens) (P49841 whole entry, looked up): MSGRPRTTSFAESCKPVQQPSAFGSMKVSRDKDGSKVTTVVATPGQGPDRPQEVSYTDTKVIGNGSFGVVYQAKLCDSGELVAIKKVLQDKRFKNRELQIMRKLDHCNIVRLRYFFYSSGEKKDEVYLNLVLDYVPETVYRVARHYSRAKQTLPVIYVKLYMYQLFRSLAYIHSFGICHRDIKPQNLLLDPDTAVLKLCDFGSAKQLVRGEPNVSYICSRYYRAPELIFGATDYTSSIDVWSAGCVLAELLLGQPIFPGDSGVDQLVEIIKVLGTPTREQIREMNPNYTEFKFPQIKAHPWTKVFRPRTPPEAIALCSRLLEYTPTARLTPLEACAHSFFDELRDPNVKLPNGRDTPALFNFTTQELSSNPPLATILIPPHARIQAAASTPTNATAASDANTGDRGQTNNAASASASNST
The target of assay [6] is Mitogen-activated protein kinase 1 (Homo sapiens) (UniProt P28482).
Chain of Mitogen-activated protein kinase 1 (Homo sapiens) (P28482 whole entry): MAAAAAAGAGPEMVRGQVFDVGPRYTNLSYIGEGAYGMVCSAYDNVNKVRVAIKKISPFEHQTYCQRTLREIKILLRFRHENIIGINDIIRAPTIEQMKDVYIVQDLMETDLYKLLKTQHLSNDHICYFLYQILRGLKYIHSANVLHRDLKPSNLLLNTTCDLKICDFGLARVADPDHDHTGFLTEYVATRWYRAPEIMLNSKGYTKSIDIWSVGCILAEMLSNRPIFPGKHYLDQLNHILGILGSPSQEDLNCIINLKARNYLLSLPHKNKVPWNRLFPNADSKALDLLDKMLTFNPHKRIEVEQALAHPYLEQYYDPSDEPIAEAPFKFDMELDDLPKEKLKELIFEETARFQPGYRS
The target in assay [7] is T1, Aurora kinase A (Homo sapiens) (UniProt O14965).
T1 sequence (whole entry): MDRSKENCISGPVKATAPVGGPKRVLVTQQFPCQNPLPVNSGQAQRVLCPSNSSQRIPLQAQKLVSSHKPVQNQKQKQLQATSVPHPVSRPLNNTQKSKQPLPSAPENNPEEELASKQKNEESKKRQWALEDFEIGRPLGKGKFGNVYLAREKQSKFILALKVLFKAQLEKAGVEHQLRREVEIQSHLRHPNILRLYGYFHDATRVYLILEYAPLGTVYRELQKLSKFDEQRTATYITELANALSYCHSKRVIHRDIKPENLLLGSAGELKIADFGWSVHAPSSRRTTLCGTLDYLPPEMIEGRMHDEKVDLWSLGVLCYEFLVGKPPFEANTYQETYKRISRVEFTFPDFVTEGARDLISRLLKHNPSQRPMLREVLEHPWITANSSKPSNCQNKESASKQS

In assay [8] the target is T2, Transcription intermediary factor 1-alpha (Homo sapiens) (UniProt O15164).
T2 sequence (whole entry): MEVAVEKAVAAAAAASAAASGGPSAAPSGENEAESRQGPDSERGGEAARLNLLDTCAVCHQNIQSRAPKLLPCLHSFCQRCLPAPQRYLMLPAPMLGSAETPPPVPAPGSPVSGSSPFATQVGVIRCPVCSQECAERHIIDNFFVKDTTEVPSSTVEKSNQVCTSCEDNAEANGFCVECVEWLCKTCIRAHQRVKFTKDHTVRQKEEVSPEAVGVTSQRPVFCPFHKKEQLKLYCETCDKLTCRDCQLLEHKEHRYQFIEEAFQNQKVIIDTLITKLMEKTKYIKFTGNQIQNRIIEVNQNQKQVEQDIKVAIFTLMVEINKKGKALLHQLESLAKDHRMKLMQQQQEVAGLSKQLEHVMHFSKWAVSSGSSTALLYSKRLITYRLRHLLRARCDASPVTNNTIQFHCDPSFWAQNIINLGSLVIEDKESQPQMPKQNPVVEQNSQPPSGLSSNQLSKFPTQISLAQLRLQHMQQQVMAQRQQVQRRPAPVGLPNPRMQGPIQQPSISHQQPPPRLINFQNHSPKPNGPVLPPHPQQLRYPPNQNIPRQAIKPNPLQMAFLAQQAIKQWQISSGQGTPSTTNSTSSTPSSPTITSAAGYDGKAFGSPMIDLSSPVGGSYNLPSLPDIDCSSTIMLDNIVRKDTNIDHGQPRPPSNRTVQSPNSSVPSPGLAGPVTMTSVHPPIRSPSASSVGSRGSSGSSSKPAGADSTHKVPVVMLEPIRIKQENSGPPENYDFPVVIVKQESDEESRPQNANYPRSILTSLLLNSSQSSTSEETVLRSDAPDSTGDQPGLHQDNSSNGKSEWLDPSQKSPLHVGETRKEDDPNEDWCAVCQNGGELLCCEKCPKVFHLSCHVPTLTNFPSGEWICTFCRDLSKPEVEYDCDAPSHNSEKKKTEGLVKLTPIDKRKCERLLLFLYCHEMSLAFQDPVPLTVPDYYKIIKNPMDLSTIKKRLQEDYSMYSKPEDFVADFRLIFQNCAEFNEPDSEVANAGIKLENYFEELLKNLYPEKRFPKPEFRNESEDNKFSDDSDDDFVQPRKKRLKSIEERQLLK

In general, ΔTm refers to the change in melting temperature against a reference sample. As for `Oc1nc(-c2ccc(C(F)(F)F)cc2)nc2c1CSCC2`, the ΔTm in assay [1] was 0.58 °C; in assay [2], -2.75 °C; in assay [3], 0.01 °C; in assay [4], -0.13 °C; in assay [5], 0.44 °C; in assay [6], 0.11 °C. For the same compound, the ΔTm in assay [7] was -2.41 °C; in assay [8], -0.56 °C.

Regarding `C[C@H](Nc1cc(Cl)nc2c1cnn2[C@@H]1O[C@H](COP(=O)(O)CP(=O)(O)O)[C@@H](O)[C@H]1O)c1ccccc1F`, the ΔTm was 1.24 °C in assay [1]; -1.43 °C in assay [2]; -0.1 °C in assay [3]; 0.27 °C in assay [4]; 1 °C in assay [5]; -0.38 °C in assay [6]. Moreover, the ΔTm is 1.74 °C in assay [7] and -0.82 °C in assay [8].

Turning to `CC(C)(O)c1ccc(-c2nc3c(F)cc(F)cc3c(=O)[nH]2)cc1`, the ΔTm in assay [1] is 1.34 °C; in assay [2] it was -1.77 °C; in assay [3], -0.55 °C; in assay [4] it was 1.05 °C; in assay [5], -2.12 °C; in assay [6], -4.92 °C. The ΔTm in assay [7] is -0.15 °C; in assay [8] it was -1.14 °C.

`CC(C)N(CCCNC(=O)Nc1ccc(C(C)(C)C)cc1)C[C@H]1O[C@@H](n2ccc3c(N)ncnc32)[C@H](O)[C@@H]1O`: the ΔTm was 0.45 °C in assay [1]; -1.62 °C in assay [2]; 0.52 °C in assay [3]; 0.47 °C in assay [4]; -0.31 °C in assay [5]; 0.01 °C in assay [6]. The results for the ΔTm in assay [7] and in assay [8] were 0.01 °C and -1.18 °C, respectively.

In the case of `CC(c1cccc2ccccc12)n1cnc2c(=O)[nH]c(Cc3ccccc3)nc21` (stereo not drawn), the ΔTm in assay [1] is 0.22 °C; in assay [2] it was -5.4 °C; in assay [3], -0.82 °C; in assay [4], 0.84 °C; in assay [5], -1 °C; in assay [6], -0.16 °C. For the same compound, the ΔTm in assay [7] was -3.08 °C; in assay [8] it was -1.81 °C.

For the compound `CCOC(=O)Oc1c(OC)cc(C(=O)O[C@H]2C[C@H]3CN4CCc5c([nH]c6cc(OC)ccc56)[C@@H]4C[C@H]3[C@@H](C(=O)OC)[C@@H]2OC)cc1OC`, the ΔTm was 0.54 °C in assay [1]; -2.32 °C in assay [2]; 0.27 °C in assay [3]; -0.84 °C in assay [4]; -0.14 °C in assay [5]; -0.02 °C in assay [6]. The ΔTm in assay [7] was -2.27 °C; in assay [8] it was 0.01 °C.

In the case of `CCNC(=O)NCCSC[C@H]1O[C@@H](n2cnc3c(N)ncnc32)[C@H](O)[C@@H]1O`, the ΔTm in assay [1] was 0.85 °C; in assay [2] it was -1.51 °C; in assay [3] it was 0.53 °C; in assay [4], 0.63 °C; in assay [5], -0.36 °C; in assay [6], -1.34 °C. Moreover, the ΔTm in assay [7] is -0.19 °C; in assay [8], -1.13 °C.

For the compound `NC(=O)C(CCCN=C(N)CCl)NC(=O)c1ccccc1` (stereo not drawn), the ΔTm in assay [1] is 0.36 °C; in assay [2], -3.15 °C; in assay [3] it was 0.18 °C; in assay [4], -0.56 °C; in assay [5] it was 0.08 °C; in assay [6], 0.22 °C. The ΔTm in assay [7] is -2.39 °C; in assay [8] it was 1.03 °C.

For the compound `C=C(C)[C@@H](CC=C(C)C)C[C@@]12C[C@@H](CC=C(C)C)C(C)(C)[C@@](CC=C(C)C)(C(=O)C(C(=O)c3ccc(O)c(O)c3)=C1O)C2=O`, the ΔTm in assay [1] was 0.52 °C; in assay [2], -5.01 °C; in assay [3] it was -3.75 °C; in assay [4], 0.51 °C; in assay [5], -0.68 °C; in assay [6] it was -6.65 °C. In addition, the results for the ΔTm in assay [7] and in assay [8] were 0.51 °C and -0.01 °C, respectively.

As to `O=C(CN1CCN(C(=O)c2ccco2)CC1)Nc1cc(C(F)(F)F)ccc1Cl`, the ΔTm is 0.19 °C in assay [1]; 2.01 °C in assay [2]; 0.06 °C in assay [3]; -0.11 °C in assay [4]; -0.95 °C in assay [5]; 0.07 °C in assay [6]. Moreover, the ΔTm was -1.45 °C in assay [7] and 0.51 °C in assay [8].

Take `CCN(CC)CCCC[C@H](NC(=O)[C@H](CC(C)C)NC(=O)[C@H](C)NC(=O)[C@H](Cc1ccccc1)NC(=O)c1ccc(C(C)(C)C)cc1)C(=O)N[C@@H](CO)C(=O)OC` ({Benzoyl(4-tBu)}-FAL[Lys(Et2)]S-OMe): the ΔTm in assay [1] is 0.51 °C; in assay [2] it was -1.71 °C; in assay [3] it was -0.26 °C; in assay [4], 0.5 °C; in assay [5], -1.01 °C; in assay [6], 0.31 °C. Moreover, the ΔTm was -1.22 °C in assay [7] and -1.11 °C in assay [8].
